In PubChem BioAssay (Tox21):
A number with no mark means an inactive call. Records with an inconclusive call do not appear. Active and inactive are the calls of the source. Calls follow the shape of the full dose curve.

target: Acetylcholinesterase (Homo sapiens) (UniProt P22303); assay: Acetylcholinesterase (AChE) small molecule antagonists: fluorescence cell-based qHTS assay (AID 1347398); details: SH-SY5Y cells; Potency: AChE activity; outcome: AChE activity; series mostly up to 115 µM; activity change, negative = inhibition: at the top concentration; also: nearly all actives have a fitted effect of over 50% in size
Sequence (P22303 whole entry, looked up): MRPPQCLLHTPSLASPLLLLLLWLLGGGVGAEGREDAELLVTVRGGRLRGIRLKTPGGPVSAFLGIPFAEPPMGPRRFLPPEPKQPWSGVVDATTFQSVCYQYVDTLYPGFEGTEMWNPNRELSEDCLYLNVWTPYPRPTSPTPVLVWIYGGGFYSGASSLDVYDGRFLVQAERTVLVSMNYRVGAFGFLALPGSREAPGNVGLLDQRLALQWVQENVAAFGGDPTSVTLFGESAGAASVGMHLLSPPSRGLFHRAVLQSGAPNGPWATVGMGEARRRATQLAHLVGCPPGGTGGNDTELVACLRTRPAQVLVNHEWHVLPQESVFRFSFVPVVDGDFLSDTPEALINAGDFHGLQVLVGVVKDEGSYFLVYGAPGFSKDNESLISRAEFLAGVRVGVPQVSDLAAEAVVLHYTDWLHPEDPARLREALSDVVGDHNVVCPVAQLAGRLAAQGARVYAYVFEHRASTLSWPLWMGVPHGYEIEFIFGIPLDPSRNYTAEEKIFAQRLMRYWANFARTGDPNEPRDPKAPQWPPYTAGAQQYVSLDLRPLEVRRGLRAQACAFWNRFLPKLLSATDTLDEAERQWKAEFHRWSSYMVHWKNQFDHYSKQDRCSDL
Summary of the method: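 Using neuroblastoma SH-SY5Y cells as the enzyme source, test chemicals are preincubated 30 min at 37 C; AChE-driven acetylthiocholine cleavage is then quantified by thiocholine-dependent Thiolite Green fluorescence after 40 min at room temperature.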
% is scaled to controls: 0 for no effect and ±100 for the full control effect.

| SMILES | activity change, negative = inhibition | Potency |
| --- | --- | --- |
| O=C(CCCN1CCC(O)(c2ccc(Br)cc2)CC1)c1ccc(F)cc1 | 0.0159% [at 53.7 µM] | – |
| Cc1ccccc1Br | 0.122% | – |
| CCCCN(CCC(=O)OCC)C(C)=O | -0.189% | – |
| CCCCCCCCCCCC[N+](C)(C)CC(=O)[O-] | 5.24% | – |
| CCc1nnc(NS(=O)(=O)c2ccc(N)cc2)s1 | 28.1% [at 53.7 µM] | – |
| CCN(Cc1ccccc1)c1ccccc1 | -1.77% | – |
| CC[C@H](C)[C@@H](C(=O)O)n1sc2ccccc2c1=O | -17.9% | – |
| CC12CCC(C1)C(C)(C)C2O (stereo unspecified) | -0.433% | – |
| CC(=O)C(=O)CC(C)C | -1.66% | – |
| OC[C@H]1O[C@H](O[C@]2(CCl)O[C@H](CCl)[C@@H](O)[C@@H]2O)[C@H](O)[C@@H](O)[C@H]1Cl | – | inactive |
| CO[C@@H]1[C@H](OC(=O)/C=C/C=C/C=C/C=C/C(=O)O)CC[C@]2(CO2)[C@H]1[C@@]1(C)O[C@@H]1CC=C(C)C | -0.819% | – |
| Clc1cccc(C(c2ccc3nc[nH]c3c2)n2ccnc2)c1 (stereo unspecified) | -7.96% [at 53.7 µM] | – |
| NC(=O)c1ncn([C@@H]2O[C@H](CO)[C@@H](O)[C@H]2O)n1 | – | inactive |
| O=c1[nH]cnc2c1ncn2[C@H]1CC[C@@H](CO)O1 | – | inactive |
| C[C@@H]1CN(c2c(F)c(N)c3c(=O)c(C(=O)O)cn(C4CC4)c3c2F)C[C@H](C)N1 | -0.604% [at 23.8 µM] | – |
| CCOCOCC | 0.888% | – |

target: Acetylcholinesterase (Homo sapiens) (UniProt P22303); assay: Acetylcholinesterase (AChE) small molecule antagonists: enzyme-based qHTS assay with human liver microsomes (AID 1347399); details: Potency: qHTS inhibition; outcome: qHTS inhibition; series mostly up to 115 µM; activity change, negative = inhibition: at the top concentration; also: nearly all actives have a fitted effect of over 60% in size
Summary of the method: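 Recombinant human AChE (50 mU/mL in the enzyme mix) and human liver microsomes (0.25 mg/mL final) were preincubated with compound and NADPH (0.25 mg/mL final) for 30 min at 37 C. Acetylthiocholine/DTNB was then added; thiocholine was read colorimetrically after 10 min at room temperature.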

| SMILES | activity change, negative = inhibition | Potency |
| --- | --- | --- |
| CCCCC(CC)COCCC#N (stereo unspecified) | 0.62% | – |
| CC(=O)OCCC1CCCCC1 | -2.97% | – |
| CCN(CC)C(=O)C1CN2CCc3cc(OC)c(OC)cc3C2CC1OC(C)=O (stereo unspecified) | -6.8% [at 53 µM] | – |
| CC(C)c1ccc2sc3ccccc3c(=O)c2c1 | 0.102% | – |
| CC(C)c1cccc(O)c1 | 1.07% | – |
| c1ccc2c(c1)ccc1ccccc12 | – | inactive |
| COC(=O)c1ccccc1C | 0.522% | – |
| CN(C)CCCOC1(Cc2ccccc2)CCCCCC1 | -0.42% [at 53 µM] | – |
| CC1(C)[C@@H]2CC[C@@]1(C)C(=O)C2 | – | inactive |
| O=C(Cl)c1ccccc1[N+](=O)[O-] | 0.0178% | – |
| O=C(O)CCC(=O)C(=O)O | 2% | – |
| O=C(OCC1CCC2OC2C1)C1CCC2OC2C1 (stereo unspecified) | – | inactive |
| CCOc1cc(NC(C)=O)ccc1C(=O)OC | -1.71% [at 53 µM] | – |
| C1N2CN3CN1CN(C2)C3 | – | inactive |
| CCCCCCCCCCCCO | – | inactive |
| CCCCOCCOCCOCCCC | 2.1% | – |
| CN(C)Cc1ccccc1O | 0.611% | – |
| OC[C@H]1O[C@@H]2O[C@H]3[C@H](O)[C@@H](O)[C@@H](O[C@H]4[C@H](O)[C@@H](O)[C@@H](O[C@H]5[C@H](O)[C@@H](O)[C@@H](O[C@H]6[C@H](O)[C@@H](O)[C@@H](O[C@H]7[C@H](O)[C@@H](O)[C@@H](O[C@H]1[C@H](O)[C@H]2O)O[C@@H]7CO)O[C@@H]6CO)O[C@@H]5CO)O[C@@H]4CO)O[C@@H]3CO | – | inactive |
| CC(=O)OCc1ccccc1 | – | inactive |
| CC12CCCC=C1C(=O)OC2=O (stereo unspecified) | -0.679% | – |

| SMILES | activity change, negative = inhibition | Potency |
| --- | --- | --- |
| NCCOCCN | 2.52% | – |
| C=CCc1ccc(OC)c(OC)c1 | – | inactive |
| C=CCSSCCC | 3.01% | – |
| C=CCCCCCCCCC(=O)OCC | 0.917% | – |
| O=C(CCCN1CCC(O)(c2ccc(Br)cc2)CC1)c1ccc(F)cc1 | 0% [at 53 µM] | – |
| Cc1ccccc1Br | -2.21% | – |
| CCCCN(CCC(=O)OCC)C(C)=O | 0.688% | – |
| CCCCCCCCCCCC[N+](C)(C)CC(=O)[O-] | 1.3% | – |
| CCc1nnc(NS(=O)(=O)c2ccc(N)cc2)s1 | -0.584% [at 53 µM] | – |
| CCN(Cc1ccccc1)c1ccccc1 | -5.93% | – |
| CC[C@H](C)[C@@H](C(=O)O)n1sc2ccccc2c1=O | -4.85% | – |
| CC12CCC(C1)C(C)(C)C2O (stereo unspecified) | 0.189% | – |
| CC(=O)C(=O)CC(C)C | -0.166% | – |
| OC[C@H]1O[C@H](O[C@]2(CCl)O[C@H](CCl)[C@@H](O)[C@@H]2O)[C@H](O)[C@@H](O)[C@H]1Cl | – | inactive |
| CO[C@@H]1[C@H](OC(=O)/C=C/C=C/C=C/C=C/C(=O)O)CC[C@]2(CO2)[C@H]1[C@@]1(C)O[C@@H]1CC=C(C)C | 0.84% | – |
| Clc1cccc(C(c2ccc3nc[nH]c3c2)n2ccnc2)c1 (stereo unspecified) | 7.97% [at 53 µM] | – |
| NC(=O)c1ncn([C@@H]2O[C@H](CO)[C@@H](O)[C@H]2O)n1 | – | inactive |
| O=c1[nH]cnc2c1ncn2[C@H]1CC[C@@H](CO)O1 | – | inactive |
| C[C@@H]1CN(c2c(F)c(N)c3c(=O)c(C(=O)O)cn(C4CC4)c3c2F)C[C@H](C)N1 | 0.841% [at 23.6 µM] | – |
| CCOCOCC | -0.972% | – |
